Not all results are given here.
aSyn UTR act: Activators via SNCA 5'UTR binding, MLPCN. alpha-synuclein 5'UTR reporter, activators screen. activity score, % (tested at 7.5 µM), hits read low. 300,000 tested, 7.1% active; in the data active = activity score below about -60%
Active calls of the source: *.

SMILES	aSyn UTR act
O=C(Nc1nc2ccc(F)cc2s1)c1ccccn1	102
CCOc1ccc(-c2nc(C#N)c(NC3CC3)o2)cc1	-95*
COc1ccc(NC(=O)c2cc3ccccc3o/c2=N\NS(=O)(=O)c2ccc(C)cc2)cc1	-133*
O=C(Nc1cccc([N+](=O)[O-])c1)Nc1ccc2c(c1)OCCO2	-129*
CC(=O)c1cccc(NC(=S)Nc2cccc3ccccc23)c1	-80*
O=C(Nc1ccc(Cl)cn1)c1ccc(Oc2ccccc2)cc1	-143*
COC(=O)C(Cc1ccc(OC(=O)c2ccccc2C)cc1)N1Cc2ccccc2C1=O (stereo not drawn)	-142*
Cc1cc(C(=O)COc2ccccc2C(N)=O)c(C)n1C1CC1	-76*
O=C1/C(=C/N(C(=O)c2ccco2)c2ccc(Cl)cc2)Sc2ccccc21	-184*
Nc1nc(Nc2ccccc2F)sc1C(=O)c1ccccc1	-188*
C=CC[n+]1c(-c2ccc(Cl)cc2Cl)csc1Nc1ccc(NC(C)=O)cc1	94
N/C(=C\C(=O)c1cc(Cl)ccc1O)C(Cl)(Cl)Cl	-80*
Cn1c(CN2CCCC2)nc2cc(NC(=O)c3ccco3)ccc21	-116*
CCOc1cc(/C=C\[N+](=O)[O-])ccc1OCC(=O)Nc1ccccc1C	-80*
COc1ccc(NC(=O)c2ccccc2NC(=O)CSc2ccccc2)cc1	-79*
C#CCOCCOCCOCCNc1nc(N2CCN(C(=O)CCCCCCCCCCNC(=O)[C@H](CCCCN)n3cc(CCCC(=O)O)nn3)CC2)nc(N2CCN(C(=O)CCCCCCCCCCNC(=O)[C@H](CCCN=C(N)N)n3cc(C[C@@H](C)CC)nn3)CC2)n1	-132*
CC1CCC(NC(=O)CCNC(=O)c2ccc(Br)cc2)CC1 (stereo not drawn)	-71*
CC(=O)NCCOc1ccc2oc3ccccc3c2c1	-133*
Cc1ccc(-c2csc3nc4c5ccccc5c(NCCCN(C)C)nn4c(=O)c23)cc1	116
O=C(NC(=S)N(CCc1ccccc1)CCc1ccccc1)c1ccco1	51
C/C(=C\c1ccccc1)C(=O)Nc1cc(C)on1	-161*
O=C(NCCc1ccccc1)c1cccc(Br)c1	-131*
CCCN(C(=O)c1ccco1)c1nnc(-c2cccc(C)c2)s1	-143*
COn1c(-c2ccc(Cl)cc2)nc2ncccc21	-107*
O=C(CN1C(=O)S/C(=C\C=C\c2ccccc2)C1=O)Nc1ccc(O)cc1	-150*
SMILES	aSyn UTR act
c1ccc(-c2cn(CC3CCCCC3)nn2)cc1	-200*
CCCS(=O)(=O)NCc1cn2c(C)csc2n1	-112*
O=C(COC(=O)c1cccc([N+](=O)[O-])c1)c1ccc(OCc2ccccc2)cc1	-75*
CCCOC(=O)c1ccc(NC(=O)c2ccoc2C)cc1	-154*
COc1cc(C(=O)Nc2ccc3c(c2)OCCO3)ccc1OC(F)F	-153*
CCOC(=O)c1c(C)[nH]c(C(=O)OCc2ccccc2)c1C	-165*
Cc1ccc(C(=O)c2cc3ccccc3o2)cc1C	-68*
O=C(Cc1ccc(Cl)cc1)NCc1ccccc1Cl	-66*
C=CCn1cnc2c(NCc3ccccc3)ncnc21	-76*
Cc1ccc(C(=O)Nc2ccc(C(=O)/C=C/c3cccs3)cc2)cc1	-201*
CC1CCc2nc(NCCO)nc(C(F)(F)F)c2C1 (stereo not drawn)	54
O=C(OCc1nnc(-c2ccccc2)o1)C12CC3CC(CC(Br)(C3)C1)C2	-105*
O=C(O)c1cccc(COc2ccc3c(c2)CCC3)c1	81
CC(=O)Nc1ccc(Oc2nc(-c3ccccn3)nc3ccccc23)cc1	-115*
O=C(Nc1ccc(Cl)cn1)c1ccccc1[N+](=O)[O-]	-77*
O=C(CCCc1ccccc1)NC12CC3CC(CC(C3)C1)C2	-151*
Clc1ccc(Cl)c(-c2nc(-c3ccncc3)no2)c1	-131*
Cc1cc(C)cc(OCCn2nnc3ccccc32)c1	-126*
O=C(Nc1nnc(-c2ccccc2)s1)c1ccc(F)cc1	-89*
c1ccc(CSc2nnc(-c3c[nH]c4ccccc34)o2)cc1	-151*
CCc1sc(C(=O)Nc2cccc(C(C)=O)c2)cc1C	-77*
CCOC(=O)c1cnc2c(OC)cccc2c1N1CCN(c2ccccc2OC)CC1	62
Nc1ccc(N=Nc2ccccc2O)c(N)c1	-136*
Cc1c([N+](=O)[O-])c(C(=O)Nc2ccc3c(c2)OCCO3)nn1C	-140*
COc1cc(/C=C2\C(=O)N(CCC#N)N=C2C)ccc1OCC(=O)Nc1ccccc1	-164*
SMILES	aSyn UTR act
Oc1cccc(N2Cc3ccccc3C2)c1	-82*
Cc1ccccc1N=C1NN=C(c2ccccc2F)CS1	-171*
CCOc1ccc(NC(=O)c2[nH]c(C)c(C(C)=O)c2C)cc1	-76*
CSc1ccc(-c2nnn(Cc3ccc(C)cc3)n2)cc1	-168*
CCCOc1ccc(CSc2nc3ccccc3[nH]2)cc1	-127*
CCN(C(=O)c1cccs1)c1nc(-c2ccc(OC)cc2)cs1	-130*
COc1ccc(-n2cc(-c3ccc(Cl)cc3)[nH]c2=S)cc1	-91*
O=C(NNc1nc(-c2ccc(Cl)cc2)cs1)c1ccco1	-73*
CCCCSc1ccc2nc(-c3ccc(C#N)cc3)cn2c1	-128*
Cc1ccc(O)c(N=NC2=C(O)CC(C)(C)CC2=O)c1	65
Cc1cc(-c2ccccc2)nc(Cl)c1C#N	-80*
CC(C)(C)C(=O)O/N=C(\N)COc1cccc(Cl)c1	-125*
Cc1cccc(C)c1NC(=O)/C(C#N)=C/c1ccc(-c2ccc(C(=O)O)cc2)o1	-127*
CCCCC(=O)Nc1ccc2c(c1)nc1n2CCOC1	-77*
Clc1ccc(N/N=C/c2cccnc2)cc1	-123*
CN1CCN(c2ccc(NC(=O)c3ccccc3Br)cc2)CC1	-120*
Cc1ccccc1/C(N)=N/OC(=O)c1ccc(F)cc1	-177*
O=C(NC(Nc1nc2ccc([N+](=O)[O-])cc2s1)(C(F)(F)F)C(F)(F)F)c1ccccc1Cl	86
CS(=O)(=O)Oc1ccc2c(c1)O/C(=C\C=C\c1ccccc1)C2=O	-81*
COc1ccc(S(=O)(=O)/N=C2\C=C(Nc3ccc(O)cc3)C(=O)c3ccccc32)cc1	100
COc1ccc(/C=C/c2nc3ccccc3n2Cc2ccccc2OC)cc1	-153*
Cc1[nH]c2ccccc2c1N=Nc1ccccc1C(=O)O	-70*
O=[N+]([O-])c1cccc2ccc(/C=C/c3cccc(Br)c3)nc12	-107*
CC(=O)CCC(=O)NCCc1ccccc1F	-63*
Cc1cccc(NC(=O)C(=O)NCCCc2ccccc2)c1	-77*
SMILES	aSyn UTR act
COc1ccc(/C=C2\CCC(C3CCCC3)C2=O)cc1 (stereo not drawn)	-179*
O=C(NNC(=O)C(c1ccccc1)c1ccccc1)c1ccccn1	72
Cc1ccc(C(=O)Nc2nccs2)s1	-87*
N/C(=N\OC(=O)/C=C/c1ccccc1)c1ccncc1	-133*
Cc1ccc(/C=N/Nc2nncc(-c3ccccc3)n2)o1	-99*
Cc1ccc(C(=O)c2cnc3cc4c(cc3c2S(=O)(=O)c2ccccc2)OCCO4)cc1	-133*
Fc1ccc(-n2nnc(-c3ccnc4ccccc34)n2)cc1	-154*
O=C(Nc1ccccc1)C1Cc2ccccc2CN1C(=O)c1ccco1 (stereo not drawn)	-114*
Cc1cccc(C)c1NS(=O)(=O)c1ccc(-c2cnc(C3CC3)o2)cc1	103
O=C(NCc1cccnc1)c1ccc(-c2cc3ccccc3oc2=O)cc1	-139*
